# Experimental data published in PubChem BioAssay (NCATS).
# Several values for one entry are separate records, joined by “and”; a condition that tells them apart may be missing. Equal values may be shown once. Records with an inconclusive call do not appear. A call without a number means that no potency is given here. Activity calls are given as the source filed them. The call rests on the fitted dose curve; in most records, active means well fitted curve in the direction sought with a large enough effect; inconclusive means small, poorly fitted or top-dose-only effect, or another doubt; inactive means no such curve, though single readings can be large; an effect the other way counts as inactive or inconclusive.
# Experiments:
# [1] = qHTS for Inhibitors of the Aldehyde Dehydrogenase Family (ALDH1A2, ALDH1A3, ALDH2, ALDH3A1) (AID 2061307); further: nearly all actives have a fitted effect of over 50% in size; on potency: test system not described further here
# [2] = biological target: Aldehyde dehydrogenase, mitochondrial (Homo sapiens) (UniProt P05091); test: qHTS for Inhibitors of the Aldehyde Dehydrogenase Family (ALDH2) Primary screen (AID 2061308); further: nearly all actives have a fitted effect of over 55% in size
# [3] = biological target: Retinaldehyde dehydrogenase 3 (Homo sapiens) (UniProt P47895); test: qHTS for Inhibitors of the Aldehyde Dehydrogenase Family (ALDH1A3) Confirmatory screens (AID 2061311); further: nearly all actives have a fitted effect of over 60% in size
# [4] = biological target: Retinal dehydrogenase 2 (Homo sapiens) (UniProt O94788); test: qHTS for Inhibitors of the Aldehyde Dehydrogenase Family (ALDH1A2) Confirmation screens (AID 2061314); further: nearly all actives have a fitted effect of over 65% in size
# [5] = biological target: Retinaldehyde dehydrogenase 3 (Homo sapiens) (UniProt P47895); test: qHTS for Inhibitors of the Aldehyde Dehydrogenase Family (ALDH1A3) Primary screen (AID 2061315)
# Potency means the concentration at half of the fitted maximal effect.
SMILES,Potency [1],Potency [2],Potency [3],Potency [4],Potency [5]
CC1(C)CC[C@]2(C(=O)O)CC[C@]3(C)C(=CCC4[C@@]5(C)C[C@@H](O)[C@H](O)[C@@](C)(CO)C5CC[C@]43C)[C@@H]2[C@@H]1O (some centres undefined),inactive,inactive,11 µM (active),–,–
O=C(O)c1ccc(O)c2ncc(N3CC(N4CCOCC4)C3)cc12,inactive,inactive,12.7 µM (active),15.9 µM (active),inactive
CCOC(=O)C1CCN(c2ncc(-c3ccc4c(c3)OCCCO4)s2)CC1,5.65 µM (active),inactive,10.1 µM (active),4 µM (active),–
N#Cc1cccc(C#N)c1-c1nc2c3ccccc3c3cc(Cl)ccc3c2[nH]1,inactive,inactive,5.65 µM (active),inactive,25.1 µM (active)
COc1cccc(C2c3c(ncn(-c4ccccc4-c4ccccc4)c3=N)Oc3ccc4ccccc4c32)c1 (centres undefined),8.91 µM (active),inactive,15.8 µM (active),7.98 µM (active),inactive
N[C@H](Cc1cscn1)C(=O)Nc1cccc(-c2nn3c(=O)cc(N4CCNCC4)nc3s2)c1,inactive,–,–,–,–
N#Cc1cccc(-c2ccc3nc(-c4ccccc4)cn3c2)c1,inactive,–,–,–,–
O=C(O)c1ccc(-n2[nH]c(-c3ccccc3)cc2=O)cc1,8.91 µM (active),–,–,–,–
c1cc2c(cc1CNc1ccc(N3CCCCC3)cc1)OCO2,12.7 µM (active),inactive,12.7 µM (active),–,–
C=C1CN(Cc2ccc(C(=O)Nc3ccccc3N)cc2)C(=O)c2ccccc21,15.8 µM (active),inactive,inactive,inactive,inactive
CCOC(=O)C1CCN(C(=O)C(C)(C)NC(=O)Nc2ccc(N)cc2)CC1,inactive,inactive,–,–,–
O=C(O)c1ccc(-c2noc(-c3cccc(F)c3)n2)cc1,1.52 µM (active),inactive,–,–,–
Cc1ccsc1CN(C)c1ncnc2ccc(-c3ccoc3)cc12,inactive,inactive,22.5 µM (active),11.3 µM (active),inactive
CC(=O)NC(C)c1cc(F)c2cccnc2c1O (centres undefined),2.52 µM (active),inactive,11.3 µM (active),10.1 µM (active),inactive
COc1cccc(-c2nc(-c3ccc(C(=O)O)cc3)no2)c1,1.2 µM (active),inactive,0.504 µM (active),inactive,–
Oc1ccc(COc2cccc3ccccc23)c2cccnc12,inactive,inactive,10.1 µM (active),–,–
COc1cccc(C2c3c(ncn(-c4ccccc4)c3=N)Oc3ccc4ccccc4c32)c1 (centres undefined),inactive,inactive,11.3 µM (active),12.7 µM (active),inactive
O=C(O)c1ccc(-c2noc(-c3ccccc3F)n2)cc1,3.98 µM (active) and 1.2 µM (active),inactive,0.565 µM (active),inactive,–
CCOc1ccc2[nH]c(=O)c(CN(Cc3nnnn3Cc3ccco3)C3CCCCC3)cc2c1,0.896 µM (active),–,–,–,–
COc1cccc(N2CCN(c3ncnc4c3c(-c3ccccc3)cn4-c3cccc(C(F)(F)F)c3)CC2)c1,inactive,–,–,–,–

SMILES,Potency [1],Potency [2],Potency [3],Potency [4],Potency [5]
Cc1ccc(CNc2ncnc3ccc(-c4ccoc4)cc23)o1,inactive,inactive,inactive,20.1 µM (active),inactive
NCC(CNc1nc(Nc2cccc(NC(=O)N3CCCC3)c2)ncc1I)C(=O)c1cccs1 (centres undefined),inactive,20 µM (active),–,–,–
O=C(NCc1ccccc1)C1CCN(c2nc(-c3ccc(Br)cc3)cs2)CC1,7.08 µM (active),inactive,inactive,inactive,inactive
Oc1ccccc1C1Nc2cccc3cccc(c23)N1,inactive,inactive,12.7 µM (active),–,–
COc1ccc(-n2c(C)c(C(C)=O)c3cc(OC(=O)c4ccco4)ccc32)cc1,inactive,–,–,–,–
COc1ccc2nc(-c3ccc(F)cc3)sc2c1,5.38 µM (active),inactive,–,–,–
Cc1cccc(Nc2nc(-c3ccccc3)c3cc(Cl)ccc3n2)c1,12.6 µM (active),–,–,–,–
Cc1ccc(CNc2ccc(N3CCCCC3)cc2)cc1,11.3 µM (active),inactive,20.1 µM (active),28.3 µM (active),–
Cc1ccc(S(=O)(=O)Nc2cc(F)ccc2C(=O)Nc2nc(-c3ccccc3)cs2)cc1,0.224 µM (active),inactive,inactive,5.04 µM (active),inactive
COc1ccc(N2CCN(C(=O)c3cnc(N4CCCCC4)c4ccccc34)CC2)cc1,inactive,–,–,–,–
Oc1ccc(COC2CCN(Cc3ccccc3)C2)c2cccnc12 (centres undefined),inactive,inactive,12.7 µM (active),inactive,inactive
CCN1C(=O)c2ccccc2S(=O)c2ccc(C(=O)NCc3ccccc3Cl)cc21 (centres undefined),12.7 µM (active),–,–,–,–
c1cc2c(cc1CNc1ccc(N3CCOCC3)cc1)OCO2,11.3 µM (active),inactive,6.34 µM (active),–,–
Cc1ccc2nc3sc(C(=O)NCCCN(C)C)cc3cc2c1,12.1 µM (active),inactive,21.5 µM (active),–,–
Cc1ccc(CNc2ccc(N3CCN(C)CC3=O)cc2)cc1,inactive,inactive,–,–,–
COc1ccc(-n2ccc(CNc3cccc(F)c3C#N)n2)cc1,inactive,–,–,–,–
CC(=O)Nc1sc2c(c1-c1nc3ccccc3o1)CCN(C(C)C)C2,7.08 µM (active),inactive,12.6 µM (active),–,–
NC(=O)c1cccc2c1CCCN2C(=O)c1csc(-c2ccc(Cl)cc2)n1,inactive,–,–,–,–
O=C(NCc1ccccc1Cl)c1csc(N2CCN(c3ccc(F)cc3)CC2)n1,2.51 µM (active),–,–,–,–
